Bioassay records: PubChem, National Center for Advancing Translational Sciences (NCATS)
Only some compounds are listed: those with a hit (about 19% of all), similar ones and a draw of the others.
HT1080 IDH1KD tx: kills HT-1080 cells with IDH1 knockdown | HT-1080 IDH1 knockdown viability, ATP luminescence, 48 h | Potency, µM (doses to about 46.1 µM), usual class: cytotoxic | hit rate 2% among 360,000
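Knockdown cells (IDH1KD HT-1080) received compounds 2 h after plating at 750 cells/well and were kept 48 h at 37 °C in 5% FBS RPMI. A CellTiter-Glo luminescence read gave % activity for curve fitting.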
HT1080NT lethal: kills 2HG-producing HT-1080-NT fibrosarcoma cells; hit rate 1.6% among 360,000; AID 686970; HT-1080-NT fibrosarcoma viability, CellTiter-Glo ATP luminescence, 48 h; Potency, µM (doses to about 46.1 µM), most hits filed as cytotoxic;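 also: NT is the 2HG producing partner of a matched IDH1 knockdown line; nearly all actives have a fitted effect of over 55% in size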
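Luminescent CellTiter-Glo readout after 48 hours of compound exposure at 37 degrees C defined viability of HT-1080-NT cells. Activity was normalized to DMSO wells and cell-free media wells; concentration-response curves were fitted and assigned curve classes.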
TDP1 cell noCPT: qHTS for Inhibitors of human tyrosyl-DNA phosphodiesterase 1 (TDP1): qHTS in cells in absence of CPT | DT40 Tdp1-/- hTDP1 cells, no CPT, ATP luminescence, 48 h | Potency, µM (titrated, usually from 46.2 µM), usual class: inhibitors | hit rate 15% among 420,000 | AID 686978, 2013; also: nearly all actives have a fitted effect of over 55% in size
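Chicken DT40 Tdp1-/- cells stably complemented with human TDP1 were seeded at 400 cells/well with DMSO in place of 20 nM camptothecin. After compound pinning, cells grew at least 48 hr at 37 °C; viability read by CellTiter-Glo luminescence.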
TDP1 cell CPT: DT40-hTDP1 cell growth loss with CPT; AID 686979; hit rate 12% among 420,000; chicken DT40 Tdp1-/-;hTDP1 cells + 20 nM CPT, ATP luminescence, 48 h; Potency, µM (titrated, usually from 46.2 µM), hits mostly inhibitors; also: nearly all actives have a fitted effect of over 55% in size
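Cell growth measured by CellTiter-Glo luminescence after a minimum 48 h, 37 C compound exposure with 20 nM CPT in Tdp1-knockout DT40 cells stably expressing hTDP1, seeded 400/well; qHTS titration format.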
IL1B secr inh: inhibitors of inflammasome signaling (IL-1 beta secretion) | THP-1 LPS/ATP IL-1B secretion, AlphaLISA, 16 h; stronger effect = lower value | hit rate 4.7% among 360,000 | AID 743279 | activity change, % at 57.5 µM; in the data active = activity change below about -50%; inconclusive = mostly about -30% to -49%
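THP-1 cells pretreated 1 hr with compounds (up to 57.5 uM final), then stimulated with LPS (250 ng/mL final) plus ATP (1.25 mM final); secreted IL-1B measured by AlphaLISA after 16 hr, decreased signal indicating inhibition.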
Large screens that a line does not name were inactive. Unless noted, calls follow the shape of the dose curve; as a rule, active = well fitted curve in the direction sought with a large enough effect; inconclusive = small, poorly fitted or top-dose-only effect, or another doubt; inactive = no such curve, though single readings can be large; an effect the other way counts as inactive or inconclusive.

Oc1cccc(-c2c3nc(c(-c4cccc(O)c4)c4ccc([nH]4)c(-c4cccc(O)c4)c4nc(c(-c5cccc(O)c5)c5ccc2[nH]5)CC4)C=C3)c1	TDP1 cell noCPT 19µM, TDP1 cell CPT 27µM (no result: HT1080 IDH1KD tx, HT1080NT lethal, IL1B secr inh)
CC(C(=O)N1CCc2ccccc21)N1CCN(S(=O)(=O)c2cccc(C(F)(F)F)c2)CC1 (centres undefined)	TDP1 cell noCPT 13µM, TDP1 cell CPT inconclusive
COC(=O)c1ccc(C23CC4(C2)[C@H](CN(C)[C@@H]4c2ccccc2)C3c2ccc(Cl)nc2)cc1 (some centres undefined)	TDP1 cell noCPT 15µM, TDP1 cell CPT inconclusive
CCN(CC)CCOc1ccc(C=NNc2nc3c([nH]2)c(=O)n(C)c(=O)n3C)cc1	none
COc1ccc(-c2nc(CSCC(=O)N3CCC(C(N)=O)CC3)c(C)o2)cc1OC	none
CCN(CC)c1ccc(NC(=O)c2cccc(OC)c2)c(C)c1	HT1080 IDH1KD tx inconclusive, HT1080NT lethal inconclusive, TDP1 cell noCPT inconclusive, TDP1 cell CPT 29µM
OC(c1ccccc1)c1nc(-c2ccc(F)c(Cl)c2)cs1 (centres undefined)	HT1080 IDH1KD tx inconclusive, HT1080NT lethal inconclusive, TDP1 cell CPT 16µM
CCc1ccc(NC(=O)C/C(C)=N/NC(=O)COc2ccc(C)cc2Br)cc1	none
CC[C@@H]1C(c2cccc(Cl)c2)=NN(c2ccc(Br)cc2)[C@H]1C(=O)N1CCOC1=O	HT1080 IDH1KD tx inconclusive, HT1080NT lethal inconclusive, TDP1 cell noCPT inconclusive, TDP1 cell CPT inconclusive, IL1B secr inh -66.1
Cc1c(CCOC(=O)C2C3CC4CC(C3)CC2C4)sc[n+]1CC(=O)c1ccc(Br)cc1 (centres undefined)	HT1080 IDH1KD tx inconclusive, HT1080NT lethal inconclusive, TDP1 cell noCPT 18µM, TDP1 cell CPT inconclusive, IL1B secr inh -85
CCOCCCn1c(SCC(=O)Nc2ccc(OC)cc2)nc2ccccc2c1=O	TDP1 cell noCPT 18µM, TDP1 cell CPT inconclusive
CCc1cnc2c(c1SCC(=O)NCc1ccccc1Cl)c(=O)n(C)c(=O)n2C	none (no result: HT1080 IDH1KD tx, HT1080NT lethal, IL1B secr inh)
Cc1ccc2c(CN3CCN(c4ccccc4F)CC3)cc(=O)oc2c1	TDP1 cell noCPT inconclusive, TDP1 cell CPT inconclusive
CCCCc1nn2c(=O)cc(COC(=O)c3ccccc3NC(=O)c3ccccc3OC)nc2s1	none (no result: HT1080 IDH1KD tx, HT1080NT lethal, IL1B secr inh)
CCn1c(=O)c2cc(C(=O)NCCc3ccc(OC)c(OC)c3)sc2c2ccccc21	TDP1 cell noCPT 7.3µM, TDP1 cell CPT 8.2µM (no result: HT1080 IDH1KD tx, HT1080NT lethal, IL1B secr inh)
CCOC(=O)c1c(CSC(=N)N)n(-c2ccccc2)c2cc(Br)c(OC(C)=O)cc12	HT1080 IDH1KD tx inconclusive, HT1080NT lethal inconclusive, TDP1 cell noCPT 18µM, TDP1 cell CPT inconclusive (no result: IL1B secr inh)
c1ccc(N2CCOCCOCCOCCOCCOCC2)cc1	none
Cc1ccc(S(=O)(=O)N2CCOCC2)cc1C(=O)Nc1ccc(-c2cn3ccsc3n2)cc1	TDP1 cell noCPT 11µM, TDP1 cell CPT 11µM
COC(=O)CCC(=O)N(CCN(Cc1ccccc1)C(=O)CCC(=O)OC)Cc1ccccc1	HT1080NT lethal inconclusive, TDP1 cell CPT inconclusive
CCCCCCCC1CC(/C(C)=N/NC(N)=O)OC1=O (centres undefined)	TDP1 cell noCPT inconclusive, TDP1 cell CPT 18µM
O=C(Nc1cc(N2CCOCC2)ncn1)NC1(C(F)(F)F)Oc2ccccc2O1	TDP1 cell noCPT inconclusive, TDP1 cell CPT inconclusive
CCOC(=O)C1(C)CCCN(C(=O)CCc2ccccc2)C1 (centres undefined)	none
CCCN(c1ccc(C(C)C)cc1)S(=O)(=O)c1ccc2c(c1)n(C)c(=O)c(=O)n2C	none (no result: HT1080 IDH1KD tx, HT1080NT lethal, IL1B secr inh)
COC(=O)c1c(NC(=O)C(C)(C)C)sc2c1CCN(Cc1ccccc1)C2	TDP1 cell noCPT inconclusive, TDP1 cell CPT 16µM
O=C(NCc1ccco1)C12CN(Cc3ccccc3)CC1C(c1ccc([N+](=O)[O-])cc1)=NO2 (centres undefined)	TDP1 cell noCPT inconclusive, TDP1 cell CPT 16µM
Cc1ccc2nc(NC(=O)c3nc(SCc4ccccc4C)ncc3Cl)sc2c1	TDP1 cell noCPT 16.4µM (no result: HT1080 IDH1KD tx, HT1080NT lethal, IL1B secr inh)
Cc1nc(C(F)(F)F)ccc1C(=O)N1CCC(C)(C(=O)NS(=O)(=O)C2CC2)C1 (centres undefined)	none
Cc1ccc(NC(=S)N2CCN(Cc3ccc4c(c3)OCO4)CC2)c(C)c1	none
c1ccc(-c2cc3c(N4CCN(c5ncccn5)CC4)ncnc3s2)cc1	TDP1 cell noCPT inconclusive, TDP1 cell CPT inconclusive
CCC(=O)Oc1ccc(C(=O)Nc2ccc3c(c2)OCO3)cc1	HT1080 IDH1KD tx inconclusive, HT1080NT lethal inconclusive, TDP1 cell noCPT 21µM, TDP1 cell CPT inconclusive, IL1B secr inh -58
CN(CCC#N)C(=O)COC(=O)c1c2c(nc3ccccc13)/C(=C\c1ccco1)CC2	TDP1 cell noCPT 13µM, TDP1 cell CPT 21µM, IL1B secr inh -63
COCCn1c2nc(=O)n(-c3ccccc3)c(=O)c-2nc2ccccc21	HT1080 IDH1KD tx inconclusive, TDP1 cell noCPT 12µM, TDP1 cell CPT inconclusive
COc1ccc(-c2coc3cc(O)cc(O)c3c2=O)cc1	TDP1 cell noCPT inconclusive, TDP1 cell CPT inconclusive
CCOC(=O)Cn1c(=O)n(Cc2ccco2)c(=O)c2ccc(C(=O)NCCc3ccccc3)cc21	TDP1 cell noCPT 23µM, TDP1 cell CPT 18µM
FC(F)(F)c1ccc(CN2C[C@@H]3C(c4ccccc4)C4(c5cccnc5)CC3(C4)[C@H]2c2ccccc2)cc1 (some centres undefined)	TDP1 cell noCPT inconclusive, TDP1 cell CPT inconclusive
COC(=O)C1=C(C)N(Cc2ccc(C)cc2)C(=O)/C1=C\c1ccc(O)c(OC)c1	HT1080 IDH1KD tx inconclusive, HT1080NT lethal inconclusive, IL1B secr inh -60.4
C=CC[C@H](CC(=O)N(CCO)Cc1ccccc1)C(=O)NCCOC(=O)[C@@H](CC=C)CC(=O)OC(C)(C)C	TDP1 cell noCPT inconclusive, TDP1 cell CPT 23.1µM
CCOC(=O)c1sc(N2C(=O)c3oc4ccc(F)cc4c(=O)c3C2c2ccc(C)cc2)nc1C (centres undefined)	none (no result: HT1080 IDH1KD tx, HT1080NT lethal, IL1B secr inh)
CCn1cc(C(=O)N(C)Cc2ccccc2)c(=O)c2cc(S(=O)(=O)N3CCCCC3)ccc21	none (no result: HT1080 IDH1KD tx, HT1080NT lethal, IL1B secr inh)
COc1cc([N+](=O)[O-])cc(/C=N\NC(=O)C2COc3ccccc3O2)c1O (centres undefined)	HT1080 IDH1KD tx 18.4µM, HT1080NT lethal inconclusive, TDP1 cell noCPT inconclusive, TDP1 cell CPT inconclusive
O=C(NCc1ccccc1)c1cccc(COc2ccc(Cl)cc2)c1	TDP1 cell noCPT inconclusive, IL1B secr inh inconclusive
Cc1cccc(C(=O)N[C@H](C(=O)Nc2cc(S(=O)(=O)N3CCCCC3)ccc2C)C(C)C)c1	TDP1 cell noCPT inconclusive, TDP1 cell CPT inconclusive
FC(F)(F)c1ccc(N2CCOCC2)c(Nc2nc3ccccc3n3cnnc23)c1	HT1080 IDH1KD tx inconclusive, HT1080NT lethal inconclusive, TDP1 cell noCPT inconclusive, TDP1 cell CPT inconclusive, IL1B secr inh -61
Cc1cc(C)nc(NC(=O)CN2C(=O)c3ccccc3C2=O)n1	none
COc1ccc(CCN2C(=O)CC(N3CCOCC3)C2=O)cc1OC (centres undefined)	none
COC(=O)c1sc2nc(-c3ccccc3)nc(N3CCN(C)CC3)c2c1C	TDP1 cell noCPT 25.9µM, TDP1 cell CPT inconclusive
